Screening results from PubChem.
Compounds with a hit are over-represented: about 18% of the library has one in this group of screens.
TDP1 inh: inhibitors of human tyrosyl-DNA phosphodiesterase TDP1; Q9NUW8; recombinant TDP1, AlphaScreen DNA substrate cleavage; Potency, µM (series often up to 130 µM), actives largely listed as inhibitors; 350,000 compounds, 0.28% hits; AID 485290; note: nearly all actives have a fitted effect of over 40% in size
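AlphaScreen read-out: signal falls as enzyme removes the 3' tyrosine-FITC from a 5'-biotinylated DNA oligo (15 nM, 5 min, RT). Enzyme was E. coli-made recombinant Tdp1 at 1 nM, exposed to compound for 15 min beforehand; beads 10 ug/ml, 10 min.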
VDR inh: vitamin D3 receptor (human) inhibition. AID 504847. P11473. VDR-SRC2-3 peptide fluorescence polarization, 2 h. Potency, µM, usual class: inhibitors. 400,000 compounds, 0.93% hits
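Reagent solutions, kept cold and dark, are dispensed first; compounds are then pinned in at 23 nl, plates briefly spun, and incubated 2 h at ambient temperature. Inhibition of VDR–SRC2-3 peptide binding is read by fluorescence polarization.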
PLK1 PBD inh: blocks phosphopeptide binding to human PLK1 polo-box domain | P53350 | Plk1 PBD binding of FITC phosphopeptide, fluorescence polarization | Potency, µM, actives largely listed as inhibitors | 360,000 compounds, 2.8% hits | AID 720504; note: series mostly up to about 57 µM; nearly all actives have a fitted effect of over 65% in size
DT40 TDP1 no CPT: qHTS for Inhibitors of human tyrosyl-DNA phosphodiesterase 1 (TDP1): qHTS in cells in absence of CPT | DT40 Tdp1-/- hTDP1 cells, no CPT, ATP luminescence, 48 h | Potency, µM (doses to about 46.2 µM), usual class: inhibitors | 420,000 compounds, 15% hits | AID 686978, 2013; note: nearly all actives have a fitted effect of over 55% in size
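Compound effects on proliferation are scored in DT40 Tdp1-/-;hTDP1 cells in the absence of CPT. ATP levels (CellTiter-Glo luminescence) are recorded after a ≥48 hr, 37 °C incubation.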
DT40 TDP1 CPT: growth inhibition of DT40 Tdp1-/-;hTDP1 cells with camptothecin (screen for TDP1 inhibitors). AID 686979. Potency, µM (titrated, usually from 46.2 µM), actives largely listed as inhibitors. chicken DT40 Tdp1-/-;hTDP1 cells + 20 nM CPT, ATP luminescence, 48 h. 420,000 compounds, 12% hits; note: nearly all actives have a fitted effect of over 55% in size
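Chicken DT40 Tdp1-/- cells complemented with human TDP1, 400 cells/well, exposed to compounds plus 20 nM camptothecin for at least 48 h at 37 C; viability read as ATP content by CellTiter-Glo luminescence.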
GCN5L2 inh: GCN5L2 (KAT2A) acetyltransferase inhibition; Potency, µM (doses to about 58.9 µM), most hits filed as inhibitors; GCN5L2 HAT assay, ThioGlo1 CoA-SH fluorescence; Q92830; 390,000 compounds, 0.21% hits
Target sequence (Q92830 whole entry, looked up): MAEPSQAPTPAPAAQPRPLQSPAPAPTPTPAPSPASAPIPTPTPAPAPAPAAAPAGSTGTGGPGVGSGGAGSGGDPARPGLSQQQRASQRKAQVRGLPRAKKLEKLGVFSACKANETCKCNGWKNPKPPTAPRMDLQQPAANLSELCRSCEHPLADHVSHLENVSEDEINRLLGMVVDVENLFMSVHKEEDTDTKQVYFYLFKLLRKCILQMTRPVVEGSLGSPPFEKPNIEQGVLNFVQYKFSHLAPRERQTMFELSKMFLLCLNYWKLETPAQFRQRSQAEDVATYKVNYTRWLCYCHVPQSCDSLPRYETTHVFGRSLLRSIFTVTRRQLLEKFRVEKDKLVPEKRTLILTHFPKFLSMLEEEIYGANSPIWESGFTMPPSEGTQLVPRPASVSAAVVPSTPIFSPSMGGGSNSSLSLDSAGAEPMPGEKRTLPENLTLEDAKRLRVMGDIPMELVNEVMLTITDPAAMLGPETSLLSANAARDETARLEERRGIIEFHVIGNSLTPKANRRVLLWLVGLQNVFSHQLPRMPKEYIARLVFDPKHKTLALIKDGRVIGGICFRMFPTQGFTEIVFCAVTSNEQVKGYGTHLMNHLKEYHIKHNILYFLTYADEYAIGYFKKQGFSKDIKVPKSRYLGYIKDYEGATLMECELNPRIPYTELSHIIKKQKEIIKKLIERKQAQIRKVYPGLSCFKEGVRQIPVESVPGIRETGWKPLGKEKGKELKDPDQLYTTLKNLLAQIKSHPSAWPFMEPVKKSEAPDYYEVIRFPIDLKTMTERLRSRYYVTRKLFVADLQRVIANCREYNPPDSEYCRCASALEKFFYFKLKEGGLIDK
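qHTS, 1536-well. 20nM enzyme, pH 7.5 HEPES/EDTA/Tween-20 buffer; 15 min compound preinc., RT. Start: 75uM H3(1-25), 70uM AcCoA, 50uM ThioGlo1. Read Ex340/Em540 at t=0 (autofluorescence flag) and t=20 min.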
A number is an active result; . = inactive; ? = inconclusive; / = no result given; [ ] = dose if it differs, or a comment. Calls come from the whole dose curve; as a rule, active = well fitted curve in the direction sought with a large enough effect; inconclusive = small, poorly fitted or top-dose-only effect, or another doubt; inactive = no such curve, though single readings can be large; an effect the other way counts as inactive or inconclusive.

SMILES	TDP1 inh	VDR inh	PLK1 PBD inh	DT40 TDP1 no CPT	DT40 TDP1 CPT	GCN5L2 inh
CN(CC(=O)Nc1cc(Cl)ccc1-n1cncn1)Cc1ccccc1N1CCOCC1	/	/	.	?	23µM	/
COC(=O)c1ccc(N2CCN(C)CC2)c(NC(=O)COc2ccc(OC)cc2)c1	.	.	.	.	21µM	.
CC[N+](C)(CC)CC(=O)Nc1c(C)cccc1C	.	.	/	.	.	?
CCOc1cc(-c2noc(N)c2C#N)cc(OCC)c1OCC	.	.	.	?	?	.
Cc1ccc(-n2cnc3cc(C(=O)NC4CCCCCC4)ccc32)c(C)c1	.	.	/	16.4µM	?	.
C[C@@H](NC(=O)[C@@H]1CCCN1C(=O)[C@@H]1CCCN1C(=O)c1ccc(Cl)cc1)c1ccccc1	/	/	.	?	?	/
O=C(CSc1nc2nn(-c3ccccc3)c(=O)c-2c2n1CCCCC2)c1ccc(O)c(O)c1	.	.	.	?	?	?
COc1ccc(CC(=O)OC(C)C(=O)NCc2ccc3c(c2)OCO3)cc1OC (stereo unspecified)	.	.	.	.	.	.
CCCNC(=O)C1(C)CCCN(Cc2ccc(C(F)(F)F)cc2)C1 (stereo unspecified)	/	/	.	?	21µM	/
CCC(=O)NC[C@H](Cc1ccc(OCCc2nc(-c3ccccc3)oc2C)cc1)N/C(C)=C\C(=O)c1ccc(C(F)(F)F)cc1	.	.	/	/	/	.
CCSC1=C(C#N)C(c2ccccc2C)CC(=O)N1 (stereo unspecified)	.	.	.	.	.	.
COC(=O)c1nn(-c2ccc(OC)cc2)c(=O)c2c(N)sc(C)c12	.	?	23.8µM	16.4µM	23.1µM	.
CCc1nc2ccc(C(=O)N(C)Cc3ccccc3)cn2c1N(CC)CCN(C)C	/	/	.	.	.	/
Cc1nc(Nc2cc(F)ccc2C)c2nnn(Cc3ccccc3)c2n1	/	?	24µM	21µM	?	?
O=C(Cn1ccc2cc(S(=O)(=O)N3CCCCCC3)ccc21)NCCc1ccccc1Cl	.	.	/	?	?	.
COCCn1nc2cc(C(=O)NCC34CC5CC(CC(C5)C3)C4)ccc2c1OC	.	.	.	?	.	.
O=C1c2ccccc2S(=O)(=O)c2cc(C(=O)N3CCC(O)CC3)ccc21	/	.	.	.	.	/
Cc1ccc(C(=O)N/N=C/c2cccc(OC(=O)/C=C/c3ccco3)c2)cn1	/	.	27µM	?	?	.
COc1ccc(N(CC(=O)NCCc2ccccc2)S(=O)(=O)c2ccccc2)c(OC)c1	.	.	/	20.6µM	20.6µM	.
CN1CCN(C(=O)c2cnn3c2NC(c2ccccc2)CC3C(F)(F)F)CC1 (stereo unspecified)	.	.	.	.	.	.
CCCNC(=O)c1cc(C2CCCCN2S(=O)(=O)c2ccccc2)on1 (stereo unspecified)	/	/	.	?	.	/
COc1ccc(N2CCN(C(=O)c3oc4ccccc4c3NC(=O)Cc3cccc(OC)c3)CC2)cc1	.	.	.	?	?	.
Cc1cnc(C)c(Nc2nc(C(N)CCc3ccccc3)cs2)n1 (stereo unspecified)	/	/	.	18.4µM	16.4µM	/
C[C@@H]1CN([C@H](C)CO)C(=O)CCCn2cc(nn2)CO[C@H]1CN(C)C(=O)C1CC1	/	/	.	?	.	/
CCN(CC)C(=O)C[n+]1cccc(C(N)=O)c1	.	.	.	.	.	.
SMILES	TDP1 inh	VDR inh	PLK1 PBD inh	DT40 TDP1 no CPT	DT40 TDP1 CPT	GCN5L2 inh
Cc1ccc(C)c(Cn2c(=O)n(CCc3ccccc3)c(=O)c3c(C)c(C)sc32)c1	.	.	/	.	.	.
CCOC(=O)c1cc(-c2ccccc2)n(CC(=O)Nc2ccc(OCC)cc2)c1C	.	.	.	?	?	.
Cc1cccc(N2CC(O)(c3cccs3)[N+]3=C2CCCC3)c1C (stereo unspecified)	.	.	.	20.6µM	?	.
Cc1ccc(S(=O)(=O)N2CCC(=O)N(CCOCc3cccc(Cl)c3)CC2)cc1	.	.	.	?	?	.
O=C(O)/C(=C\c1ccc(F)cc1)c1ccc(-c2ccccc2)cc1	/	.	24µM	.	.	?
CC(C)NC(=O)c1ccc(OC2CSC2)cc1	.	.	.	.	.	.
Cc1c(N2CCCCC2)[nH]c2ccccc12	/	/	.	10µM	?	/
CC1CCN(C2CC(=O)N(c3ccccc3)C2=O)CC1 (stereo unspecified)	.	.	.	.	21µM	.
CCOc1ccccc1N(CC(=O)N1CCCCCC1)S(=O)(=O)c1ccc(C)cc1	.	.	.	?	23µM	.
Cc1ccc(S(=O)(=O)N2CCC(C)CC2)cc1[N+](=O)[O-]	.	.	.	.	.	.
N#Cc1ccc2[nH]c(CO)c(-c3ccccc3)c2c1	/	.	.	?	?	.
CC(NC(=O)C1CC1)C(c1cccs1)N1CCOCC1 (stereo unspecified)	.	.	.	.	.	.
O=C(Nc1ccc(C2CC2(Cl)Cl)cc1)c1ccccc1Br (stereo unspecified)	.	.	.	13µM	18µM	.
O=c1cc(-c2ccc(C3CCCCC3)cc2)[nH][nH]1	.	.	23.8µM	?	?	.
Cc1cccc(Nc2nc(N)c([N+](=O)[O-])c(N3CCCC(C)C3)n2)c1 (stereo unspecified)	.	.	.	10µM	13µM	.
CCc1ccc(NC(=O)C2CCN(c3ncnc4c3nc3n4CCCCC3)CC2)cc1	.	.	.	?	?	.
Cc1ccc(S(=O)(=O)N2CCN(C(=O)c3c(-c4ccccc4)noc3C)CC2)c(C)c1	.	.	.	?	18µM	.
Cc1ccccc1CN1CCc2cc([N+](=O)[O-])ccc21	.	.	.	18µM	?	.
CCOc1ccc(C2c3[nH]c4ccccc4c3CCN2C(=O)CSCc2ccc(F)cc2)cc1 (stereo unspecified)	.	.	/	?	?	.
O=C(O)c1nn(-c2cccc(Cl)c2)c(=O)cc1O	.	.	.	.	.	.
CCN(CC)S(=O)(=O)c1ccc(N2CCCC2)c(NC(=O)c2ccc(N3CCCC3=O)cc2)c1	.	.	.	?	.	.
C=CCn1c(=O)/c(=C/c2ccc(Cl)cc2)s/c1=C(\C#N)c1nnc2n1CCCCC2	/	?	.	6.5µM	21µM	/
COc1ccc(NS(=O)(=O)c2ccc(F)c(F)c2F)cc1S(=O)(=O)N1CCOCC1	.	.	.	.	.	.
Oc1ccc(Cl)cc1/C=C/c1ccc2cccc(O)c2n1	.	.	.	26µM	?	.
